Assay results taken from PubChem BioAssay AID430 (Sanford-Burnham Center for Chemical Genomics, 2006).
The whole screen tested about 63,000 compounds, of which about 1,100 (1.7%) were called active. Cut-off read from the data, not from the text of the source: active = cytotoxicity above about 50%; inactive = the rest. The full list was thinned out, with actives kept by preference. Measured potencies and affinities stand elsewhere.

Assay: cytotoxicity in HPDE-C7 cells, cell-based, fluorescence, HTS (AID 430);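 note: cells exposed to compound for 48 hours before viability readout; 0% = vehicle and 100% = reference cytotoxic drug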
Details: HPDE-C7 pancreatic duct cells viability, at 10 µM, hits give high values

| SMILES | cytotoxicity |
| --- | --- |
| COc1ccc2c(C)nc(Nc3nc(C)cc(C)n3)nc2c1 | -4.7% (inactive) |
| Nc1c(S(=O)(=O)c2cccs2)c2nc3ccccc3nc2n1/N=C/c1cccc(O)c1 | 64.6% (active) |
| COc1ccc(C(C(=O)OC(C)CN(C)C)c2ccccc2)cc1 (centres undefined) | 4.3% (inactive) |
| COc1ccc(C(CNC(=O)Cc2cc(OC)c(OC)c(OC)c2)N2CCCC2)cc1 (centres undefined) | -31.8% (inactive) |
| Cc1ccc(S(=O)(=O)N2CCN(C(=O)CSc3nc4ccccc4o3)C2)cc1 | -14.7% (inactive) |
| Cc1nn(CC(O)Cn2c3c(c4ccccc42)CCN(C)C3=O)c(C)c1Br (centres undefined) | -4.2% (inactive) |
| CCCCCCC1CC(CSc2ncn[nH]2)OC1=O (centres undefined) | 6.8% (inactive) |
| CC(C)c1cc(C(=O)Nc2sc3c(c2C#N)CCC3)no1 | 17.6% (inactive) |
| COc1ccccc1-n1c(SCC(=O)N2CCCCC2)nc2cccnc21 | -11.8% (inactive) |
| COc1cccc2sc(N(C)c3ccccc3)nc12 | -14% (inactive) |
| Cc1c(-c2nc(N)nc(Nc3ccccc3)n2)oc2ccccc12 | 52.8% (active) |
| CC(C)(C)c1ccccc1OCCCCCNCCO | 9.8% (inactive) |
| CC1Cc2ccccc2N1C(=O)CSc1ncccc1C(=O)O (centres undefined) | -4.3% (inactive) |
| O=C(Nc1ccccn1)c1cccnc1 | 0.9% (inactive) |
| Clc1ccc(Cn2ncc3c(NCc4ccco4)ncnc32)c(Cl)c1 | 51.5% (active) |
| CCOc1ccc2c(c1)N(C(=O)CN1C(=O)CCC1=O)C(C)(C)C=C2C | -6.5% (inactive) |
| CC(C)NC(=O)c1cnc(N2CCN(c3ccccn3)CC2)c2ccccc12 | -9.4% (inactive) |
| COc1ccc(NC(=O)C2CCCN(c3c4c(nc5ncnn35)CCC4)C2)cc1 (centres undefined) | -37.1% (inactive) |
| CCOc1ccc(N(CC(=O)N2CCc3ccccc32)S(=O)(=O)c2c(C)noc2C)cc1 | -26.9% (inactive) |
| O=C1C(c2ccncc2)=C(O)c2ccccc21 | -1.4% (inactive) |
| Brc1cnn(-c2nc(N3CCOCC3)nc(N3CCOCC3)n2)c1 | 5.8% (inactive) |
| Cc1c(C(=O)OCC2CCCO2)[nH]c2c1C(=O)CC(c1ccc(N(C)C)cc1)C2 (centres undefined) | -4.3% (inactive) |
| CC(C)OC(=O)CC(=O)CSc1nc2c(cc1C#N)CCC2 | 49.9% (inactive) |
| Cc1ccc(OCCSc2nnc(NC(=O)c3ccco3)s2)cc1 | 4.3% (inactive) |
| COc1ccccc1N1CCN(CC(=O)Nc2cc(C)nn2-c2nc(C)cc(C)n2)CC1 | 52.4% (active) |

| SMILES | cytotoxicity |
| --- | --- |
| Cc1n[nH]c(=O)nc1NCc1ccccc1 | -20.4% (inactive) |
| COc1ccc(NC(=O)CN(C)S(=O)(=O)c2cccc3cccnc23)cc1 | -4.1% (inactive) |
| O=C(c1ccc(Br)o1)N1CCN(Cc2ccc3c(c2)OCO3)CC1 | -8.7% (inactive) |
| Cc1cc(C)c2nc(N)sc2c1 | 3.8% (inactive) |
| Cn1nnnc1Sc1nc(-c2cccnc2)nc2ccccc12 | 99.3% (active) |
| COCCNC(=O)NC(=O)COC(=O)C12CC3CC(CC(NC(C)=O)(C3)C1)C2 | -1.4% (inactive) |
| Cc1cc(=O)[nH]c(/N=C(\N)Nc2cccc3ccccc23)n1 | 0.5% (inactive) |
| Cc1nc(N2CCN(c3ccccc3)CC2)[nH]c(=O)c1Cc1cccc2ccccc12 | 7.5% (inactive) |
| CCCCCCN=CC1=C(O)C(C(=O)OC)C(C)(C)CC1=O (centres undefined) | 20.5% (inactive) |
| CCOc1ccc(N(CC(=O)Nc2ccccc2C)S(=O)(=O)c2c(C)noc2C)cc1 | 65.3% (active) |
| Cn1c(=O)c2c(nc(SCC(=O)N3CCCc4ccccc43)n2C)n(C)c1=O | -17.3% (inactive) |
| Cc1ccc(S(=O)(=O)c2c(C)nn(C(C)(C)C)c2OC(=O)c2cccs2)cc1 | -6.5% (inactive) |
| OC1CCCN(Cc2cccc3ccccc23)C1 (centres undefined) | 4.1% (inactive) |
| CN(c1nc(-c2ccccc2)cs1)C1CCS(=O)(=O)C1 (centres undefined) | 4.5% (inactive) |
| CCN(C(=O)c1coc(=O)c(Br)c1)c1ccc2c(c1)OCO2 | 74.4% (active) |
| N#Cc1ccc(-c2ccco2)nc1SCC(=O)c1ccc(Cl)cc1 | 21.1% (inactive) |
| CCOC(=O)c1ccc(N2C(=O)C(C)=C(C)C2=O)cc1 | -4.6% (inactive) |
| Cc1ccc(/C(O)=C2\C(=O)C(=O)N(c3cc(C)on3)C2c2cccc(Cl)c2)cc1 (centres undefined) | 51.8% (active) |
| CCn1c(Cc2ccccc2)nnc1SCC(=O)Nc1cc(C)on1 | 4.4% (inactive) |
| CN(C)CCOc1nc(-c2ccccc2)nc2c1oc1ccccc12 | 56.4% (active) |
| Cc1ccsc1C1NC(=O)c2ccccc2N1 (centres undefined) | -19.5% (inactive) |
| Cc1c(C(=O)OC2CCC(C)CC2)[nH]c2c1C(=O)CCC2 (centres undefined) | -8.8% (inactive) |
| Cc1c(/C=N/n2cnnc2)c2ccccc2n1CCOc1ccc(Cl)cc1 | 15.9% (inactive) |
| CC1(C)Cc2c(c(=S)nc(-c3ccccc3)n2CCN2CCOCC2)CO1 | -21.2% (inactive) |
| CCOc1ccc(C2C(C(=O)c3ccco3)=C(O)C(=O)N2Cc2cccnc2)cc1OC (centres undefined) | 7.1% (inactive) |

| SMILES | cytotoxicity |
| --- | --- |
| c1coc(C2Nc3cccc4cccc(c34)N2)c1 | 4.2% (inactive) |
| CC(=O)Nc1sc(N)nc1-c1ccccc1 | 3.9% (inactive) |
| COc1ccc(-c2noc(-c3cc(Cl)ccc3Cl)n2)cc1OC | -2.3% (inactive) |
| Cc1ccc(C(C(=O)NC2CCCCC2)N(Cc2cccnc2)C(=O)C2COc3ccccc3O2)o1 (centres undefined) | -11.7% (inactive) |
| COc1cc(OC)c(C(=O)COc2ncnc3ccccc23)c(OC)c1 | -5.8% (inactive) |
| O=C(O)c1ccc2c3c(ncnc13)-c1ccccc1C2=O | 75.6% (active) |
| CCn1ncc(C2=NOC(C(=O)NCc3ccccc3)C2)c1C (centres undefined) | 54.7% (active) |
| CCOc1ccc(N2C(=O)C3CCCN3C2=O)cc1 (centres undefined) | 3.6% (inactive) |
| CCOC(=O)c1ccccc1NCN1C(=O)CSC1=O | -1.8% (inactive) |
| COc1ccccc1C(=O)N1CCN(c2cccc(Cl)c2)CC1 | -13% (inactive) |
| CCCN(C#N)c1nc(NCC)nc(NC(C)C)n1 | -11.1% (inactive) |
| CCCCCCNS(=O)(=O)c1ccc(Cl)s1 | -26.3% (inactive) |
| COCCCNC(=O)c1ccc(N2CCCC2)c(NS(=O)(=O)c2ccc(C)cc2)c1 | -13.4% (inactive) |
| CCN1CCN(c2cc(=O)n(C3CCCCC3)c(=O)[nH]2)CC1 | -14.2% (inactive) |
| COc1ccc(C2=CC(c3c(C)nn(-c4ccccc4)c3Cl)n3nnnc3N2)cc1OC (centres undefined) | 72.4% (active) |
| COc1cccc(C2=NOC(C(=O)N3CCN(C(=O)c4ccco4)CC3)C2)c1 (centres undefined) | -8.5% (inactive) |
| O=C(Nc1ccc2oc(-c3ccccc3)nc2c1)c1ccc2c(c1)OCCO2 | 13.4% (inactive) |
| COC(=O)c1cc(=O)n(Cc2ccc3c(c2)OCO3)c(=Nc2ccccc2)s1 | 34.9% (inactive) |
| Clc1ccc(OCCn2ccnc2)c(Cl)c1 | -13.9% (inactive) |
| C=CCn1c(SCC(=O)C(C)(C)C)nnc1-c1cccs1 | -5.8% (inactive) |
| CCN(CC)S(=O)(=O)c1ccc(Cl)c(C(=O)Nc2nncs2)c1 | 2.1% (inactive) |
| Cc1cc(C)c2c(=O)n(CC(=O)NCCCN3CCOCC3)sc2n1 | 6.4% (inactive) |
| CCOC(=O)CSc1nnc([C@H](CC(C)C)NC(=O)OC(C)(C)C)o1 | 1.4% (inactive) |
| Cc1cc2nc(-c3ccc(SCC(=O)N4CCOCC4)nc3)[nH]c2cc1C | -15.5% (inactive) |
| CSc1nnc2n(-c3ccccc3)c(=O)c3c4c(sc3n12)CCC4 | 11.5% (inactive) |

| SMILES | cytotoxicity |
| --- | --- |
| Cc1cc(C)n2c(Br)c(CSc3nc4ccccc4o3)nc2n1 | 3.3% (inactive) |
| COc1ccc(OC)c(Nc2nc(-c3cccs3)cs2)c1 | 44% (inactive) |
| c1ccc(-c2ccc(-c3ccccn3)nn2)nc1 | 0.9% (inactive) |
| C(=C\c1ccccc1)/CSc1nnc(-c2ccccn2)n1Cc1ccco1 | 33.9% (inactive) |
| COc1cc(-c2cc(C(=O)N3CCN(c4ccccn4)CC3)c3ccccc3n2)cc(OC)c1OC | 14.4% (inactive) |
| COCCn1c(=N)c(C(=O)NCCc2ccccc2)cc2c(=O)n3cccc(C)c3nc21 | -51.7% (inactive) |
| Cn1cc(/C=N/n2cnc3sc4c(c3c2=O)CCCC4)c2ccccc21 | 21.2% (inactive) |
| O=C(CN(Cc1ccco1)C(=O)CNS(=O)(=O)c1ccc(F)cc1)NCc1ccc(F)cc1 | -4% (inactive) |
| Cn1nnnc1SCC(=O)NCCc1ccc(Cl)cc1 | -8.2% (inactive) |
| CCCCCC/C(=N/O)c1ccccn1 | 51.4% (active) |
| COc1cccc(C(=O)N2CCN(c3ncccn3)CC2)c1 | 1.5% (inactive) |
| CCn1c2c(c3cc(C(=O)O)ccc31)CCCC2=O | -6.9% (inactive) |
| COc1ccc(CNC(=O)c2csnn2)cc1 | -14.5% (inactive) |
| Cc1cnc(C(=O)Nc2ccc(N3CCN(C(=O)OC(C)(C)C)CC3)cc2)cn1 | 50.5% (active) |
| COc1ccccc1-c1cc(C(F)(F)F)nc(N2CCCC2)n1 | -25.6% (inactive) |
| CCCCCn1c(CN2CCN(c3cccc(Cl)c3)CC2)nc2c1c(=O)[nH]c(=O)n2C | 43.9% (inactive) |
| CCCOc1ccc(C(=O)NCCC(=O)NCCCC(=O)OCC)cc1 | 1.7% (inactive) |
| COc1cccc(-c2nc(NCC3CCCO3)c3ccccc3n2)c1O (centres undefined) | 52.2% (active) |
| COc1ccc(OC)c(Nc2nc(-c3sc(C)nc3C)cs2)c1 | 7.9% (inactive) |
| Cc1ccc2c(n1)sc1c(N)ncnc12 | 9.8% (inactive) |
| COCCOC(=O)C(C#N)c1nc2ccccc2nc1N1CCN(Cc2ccccc2)CC1 (centres undefined) | 8.9% (inactive) |
| CCOc1ccccc1C1CC(=O)Nc2cc3c(cc21)OCCO3 (centres undefined) | 51.1% (active) |
| Cc1c(C(=O)O)c2cc(O)ccc2n1-c1ccccc1 | 4.3% (inactive) |
| O=C(NC1CCCCC1)c1ccc(S(=O)(=O)NCc2ccco2)cc1 | -1.9% (inactive) |
